High-throughput results: PubChem BioAssay, National Center for Advancing Translational Sciences (NCATS)
HTT prom inh: inhibits huntingtin promoter activity; HEK293 HTT promoter firefly luciferase reporter, 24 h; AID 1508623; 0.93% of 48,000 active; Potency, µM (doses to about 57.5 µM), for the others: at the top dose activity change, negative = inhibition, actives largely listed as inhibitors; also: nearly all actives have a fitted effect of over 50% in size
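Firefly luciferase readout (Dual-Glo, 10 min RT) after 24 h, 37 °C compound exposure (final up to 57.5 uM) of HEK293 reporter cells cultured 24 h beforehand; PTC124 at 50 uM final as control inhibitor; activity scaled vehicle 0%, zero RLU -100%.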
NTMT1 inh: NTMT1 methyltransferase inhibition | NTMT1 MTase-Glo SAH luminescence, purified enzyme | Potency, µM (titrated, usually from 114 µM), inactives show top-dose activity change, negative = inhibition, actives largely listed as inhibitors | Q9BV86 | AID 1645870 | 2.5% of 59,000 active;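 also: plate controls were DMSO vehicle for no effect and no enzyme for full effect; nearly all actives have a fitted effect of over 65% in size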
Target sequence (Q9BV86 whole entry, looked up): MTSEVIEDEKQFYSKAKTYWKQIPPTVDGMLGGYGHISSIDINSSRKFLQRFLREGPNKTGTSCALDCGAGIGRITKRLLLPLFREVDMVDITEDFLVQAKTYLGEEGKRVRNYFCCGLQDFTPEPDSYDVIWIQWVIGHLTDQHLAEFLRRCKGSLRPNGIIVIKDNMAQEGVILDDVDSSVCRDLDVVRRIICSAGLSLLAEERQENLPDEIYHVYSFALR
HTT-AS promoter: activators of huntingtin-antisense promoter activity; HEK293 HTT-AS promoter firefly luciferase reporter, 24 h; response scale: percent change from vehicle, -100% = no light; 0.24% of 48,000 active; Potency, µM (series often up to 57.5 µM), for inactives: at the top dose activity change, positive = activation, hits mostly activators; also: nearly all actives have a fitted effect of over 55% in size
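Firefly luciferase readout (Dual-Glo, 10 min RT) after 24 h, 37 °C compound exposure (final up to 57.5 uM) of HEK293 reporter cells cultured 24 h beforehand; PTC124 at 50 uM final as control inhibitor; activity scaled vehicle 0%, zero RLU -100%.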
* marks the source's active call; other numbers are inactive results; ? = inconclusive; . = no result given; ! = not active in a repeat; [ ] = another dose, or the depositor's remark. This excerpt belongs to a sample that is enriched for hits. Calls follow the shape of the dose curve; as a rule, active = well fitted curve in the direction sought with a large enough effect; inconclusive = small, poorly fitted or top-dose-only effect, or another doubt; inactive = no such curve, though single readings can be large; an effect the other way counts as inactive or inconclusive. Potency is read from the fitted curve at half-maximal effect.

SMILES	HTT prom inh	NTMT1 inh	HTT-AS promoter
CCN(CCCc1ccccc1)CCCc1ccccc1	-0.8%	?	-10.3%
C[C@@H](c1nc(-c2ccc(C#N)cc2)cs1)[C@](O)(Cn1cncn1)c1cc(F)ccc1F	.	6.7%[57.5 µM]	.
Cc1ccc(S(=O)(=O)Nc2cc(Cl)cc(C(=O)Nc3nc(-c4ccccc4)cs3)c2)cc1	.	12.6%	.
O=C(CC1Nc2cccc3cccc(c23)NC1=O)Nc1ccc(F)cc1 (stereo not given)	0.0%	-19.7%	-23.7%
Cc1cccc(-n2nnc(-c3nc(-c4cccs4)no3)c2N)c1	62.2%	9.9%	?
Cc1ccc(S(=O)(=O)Nc2ccccc2C(=O)Nc2ccc(-c3ccccc3)cn2)cc1	.	1.5%[57.5 µM]	.
C=C1CCC2C(C)(C(=O)O)CCCC2(C)C1CCC(C)CC(=O)O (stereo not given)	.	10.2%[29.8 µM]	.
CCC(C)C(N)C1=NC(C(=O)N[C@@H](CC(C)C)C(=O)N[C@H](CCC(=O)O)C(=O)N[C@H](C(=O)N[C@H]2CCCCNC(=O)[C@H](CC(N)=O)NC(=O)[C@@H](CC(=O)O)NC(=O)[C@H](Cc3cnc[nH]3)NC(=O)[C@@H](Cc3ccccc3)NC(=O)[C@H]([C@@H](C)CC)NC(=O)[C@@H](CCCN)NC2=O)[C@@H](C)CC)CS1 (stereo not given in full)	.	7.94µM*!	.
Cc1c(C(=O)NCC2CCCO2)[nH]c2c1C(=O)CCC2 (stereo not given)	.	-1.1%	.
CCCCC1CCC(CCCC(C)CCC(=O)O)CC1 (stereo not given)	-27.4%	44.7µM*	-13.6%
CC(=O)OC1CC(C(C)(C)O)OC2CCC3(C)OC4=C(C(=O)C=C5C(C)C(OC(C)=O)C6(C)C(C)OC546)C(O)C3C12C (stereo not given)	.	15.6%[12.6 µM]	.
COCC(=O)NCC=Cc1ccc2ncnc(Nc3ccc(Oc4ccc(C)nc4)c(C)c3)c2c1	?	?	-26.3%
COc1ccccc1N1CCN(S(=O)(=O)c2ccc(F)c(C(=O)Nc3ccc(C)c(F)c3)c2)CC1	?	24.0%	-24.1%
COc1ccc(NC(=O)CC2Nc3cccc4cccc(c34)NC2=O)cc1 (stereo not given)	-19.5%	79.4µM*	-22.6%
Cc1ccc(/C=C/C(=O)Nc2ccccc2C(N)=O)o1	60.3%	?	3.98µM*
COc1cc(OC)c(/C=C/S(=O)(=O)Cc2ccc(OC)c(OP(=O)(O)O)c2)c(OC)c1	.	4.7%	.
CCCCn1cnc2cc(C(=O)N3CCCCC3)ccc21	.	14.7%	.
COC(=O)C(NC(=O)CCc1c(C)nc2c(c(C)nn2-c2ccccc2)c1C)C(C)C (stereo not given)	4.9%	?	-6.5%
O=c1oc2ccccc2n1CCCOc1ccccc1Cl	22.3%	1.2%	7.94µM*
Cc1ccc(S(=O)(=O)Nc2cc(-c3ccc(C#N)s3)ccc2C)cc1	.	20.7%	.
COc1ccc(C(=O)NCC(c2cccnc2)N2CCN(c3ccccc3)CC2)cc1 (stereo not given)	?	-2.6%	-23.7%
O=c1c(O)c(-c2ccc(O)c(O)c2)oc2cc(O)cc(O)c12	-12.1%	?	-6.5%
CCCCNC(=O)c1ccc(-c2nc(CN3CCc4ccccc43)c(C)o2)cc1	-38.3%	14.0%	-33.0%
Nc1ncnc2c1c(I)cn2C1OC(CO)C(O)C1O (stereo not given)	.	1.41µM*	.
O=S(=O)(c1ccc(Cl)cc1)c1nnn2c1nc(NCc1ccccc1)c1sccc12	-13.2%	89.1µM*	-8.9%
SMILES	HTT prom inh	NTMT1 inh	HTT-AS promoter
CCOc1ccc(CNS(=O)(=O)c2ccc(-c3coc(C)n3)cc2)cc1OC	25.1µM*	-1.7%	-37.3%
COc1cc(NS(=O)(=O)c2cc(Br)cc3c2N(C(=O)C2CC2)CC3)cc(OC)c1	15.8µM*	7.1%	-96.2%
CC(=O)Nc1ccc(NC(=O)C2CCN(c3cnccn3)CC2)cc1	-3.6%	?	-9.8%
CCC(C)SSc1ncc[nH]1 (stereo not given)	-16.9%	9.8%	-2.4%
COc1cc(OC)cc(C(=O)Nc2ccc3nc4n(c(=O)c3c2)CCCCC4)c1	69.2%	44.7µM*	?
OC1C=C2C3CN(Cc4cc5c(cc43)OCO5)C2CC1O (stereo not given)	.	-3.2%[57.5 µM]	.
COc1ccccc1N1CCN(S(=O)(=O)c2cc(C(=O)Nc3ccc(Oc4ccccc4)cc3)ccc2F)CC1	1.41µM*	3.9%	-41.6%
O=C(Nc1cncc(NC(=O)c2cccs2)c1)c1cccs1	.	-4.9%	.
Cc1ccc(S(=O)(=O)Nc2ccc(C)cc2C(=O)Nc2nc(-c3ccccc3)cs2)cc1	.	-5.5%	.
Cc1nc2sccn2c(=O)c1S(=O)(=O)Nc1ccc(N2CCOCC2)c(Cl)c1	?	-1.4%	-27.4%
CN1C(=O)C(C)(C)c2cc(S(=O)(=O)NCc3ccc(C(=O)Nc4ccc(Cl)cc4)cc3)ccc21	17.8µM*	-26.1%	-60.3%
Cc1cc(Nc2ncnc3ccc(-c4ccc(CNCCS(C)(=O)=O)o4)cc23)ccc1Oc1ccn2ncnc2c1	?	21.5µM*!	-43.8%
CCc1ccc(NC(=O)c2ccc(CNS(=O)(=O)c3ccc4c(c3)C(C)(C)C(=O)N4C)cc2)cc1	?	?	-15.7%
O=C1NS(=O)(=O)C(c2ccccc2)C1c1ccccc1 (stereo not given)	.	11.2%	.
CCCc1nc(C)c2c(=O)[nH]c(-c3cc(S(=O)(=O)N4CCN(CC)CC4)ccc3OCC)nn12	?	14.1µM*!	-90.0%
O=C(Nc1ccc(Cl)c(Cl)c1)N1CCC(c2ccccc2)C1 (stereo not given)	49.9%	-19.8%	?
C[C@H](O)[C@H](O)/C=C/c1cccc(O)c1CO	.	-0.1%[57.5 µM]	.
O=S(=O)(c1ccccc1)n1nc(-c2ccco2)nc1NCc1ccccc1	37.3%	-0.6%	12.6µM*
O=C(Nc1cccc(C(F)(F)F)c1)c1ccccc1NCc1ccncc1	.	-19.1%[57.5 µM]	.
CC(C)(C)C1CCc2c(sc(NC(=O)CCC(=O)O)c2C(=O)Nc2ccccc2C(F)(F)F)C1 (stereo not given)	?	44.7µM*	-54.5%
CN(C)CCCNc1ccc(NC(=O)c2cccs2)cn1	.	8.8%[57.5 µM]	.
COC(=O)[C@]1(Cc2ccc(O)c(CC=C(C)C)c2)OC(=O)C(O)=C1c1ccc(O)cc1	.	-7.1%[29.8 µM]	.
CSc1ccc(C(=O)N[C@@H]2CCCC[C@@H]2NC(=O)CNC(=O)c2cc(C(F)(F)F)ccc2NC(=O)NC(C)C)cc1	.	5.6%[57.5 µM]	.
CC(C)(C)OC(=O)N1CCN(c2ccc(NCc3ccc(-c4ccccc4F)o3)cc2)CC1	.	-4.7%	.
COc1ccc(OC)c(CCNC(=O)C(C)n2nc(C)c3c(C)n(-c4ccc(C)cc4)nc3c2=O)c1 (stereo not given)	1.58µM*	89.1µM*	-88.4%
O=C(Nc1ccc(-c2nc3ccccc3[nH]2)cc1)Nc1ccc2c(c1)CCCO2	.	12.0%	.
COc1ccccc1Oc1ccc(N(Cc2cccnc2)S(=O)(=O)CC(F)(F)F)cc1	.	0.8%[57.5 µM]	.
C=C[C@H]1CN2CC[C@H]1C[C@@H]2C(O)c1ccnc2ccc(OC)cc12 (stereo not given in full)	.	7.3%[29.8 µM]	.
